Here are results for 13 compounds from PubChem BioAssay (EPA / NIEHS).

In assay [1] the target is Androgen receptor (Homo sapiens) (UniProt P10275). Nature of the assay: ATG_AR_TRANS: Attagene TRANS-FACTORIAL HepG2 Assay for human Androgen Receptor (AR) (AID 2282973). Conditions: HepG2 Attagene TRANS-FACTORIAL AR reporter transcription. Put shortly: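 Transcriptional activity of an exogenous AR–Gal4 fusion read as GAL4-UAS reporter transcript levels in transfected human HepG2 cells after 24 h dosing. Detection via RT-PCR, 6-FAM labelling, HpaI digest and capillary electrophoresis; increase over DMSO baseline.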
Chain of Androgen receptor (Homo sapiens) (P10275 whole entry, looked up, the tested form may be a part): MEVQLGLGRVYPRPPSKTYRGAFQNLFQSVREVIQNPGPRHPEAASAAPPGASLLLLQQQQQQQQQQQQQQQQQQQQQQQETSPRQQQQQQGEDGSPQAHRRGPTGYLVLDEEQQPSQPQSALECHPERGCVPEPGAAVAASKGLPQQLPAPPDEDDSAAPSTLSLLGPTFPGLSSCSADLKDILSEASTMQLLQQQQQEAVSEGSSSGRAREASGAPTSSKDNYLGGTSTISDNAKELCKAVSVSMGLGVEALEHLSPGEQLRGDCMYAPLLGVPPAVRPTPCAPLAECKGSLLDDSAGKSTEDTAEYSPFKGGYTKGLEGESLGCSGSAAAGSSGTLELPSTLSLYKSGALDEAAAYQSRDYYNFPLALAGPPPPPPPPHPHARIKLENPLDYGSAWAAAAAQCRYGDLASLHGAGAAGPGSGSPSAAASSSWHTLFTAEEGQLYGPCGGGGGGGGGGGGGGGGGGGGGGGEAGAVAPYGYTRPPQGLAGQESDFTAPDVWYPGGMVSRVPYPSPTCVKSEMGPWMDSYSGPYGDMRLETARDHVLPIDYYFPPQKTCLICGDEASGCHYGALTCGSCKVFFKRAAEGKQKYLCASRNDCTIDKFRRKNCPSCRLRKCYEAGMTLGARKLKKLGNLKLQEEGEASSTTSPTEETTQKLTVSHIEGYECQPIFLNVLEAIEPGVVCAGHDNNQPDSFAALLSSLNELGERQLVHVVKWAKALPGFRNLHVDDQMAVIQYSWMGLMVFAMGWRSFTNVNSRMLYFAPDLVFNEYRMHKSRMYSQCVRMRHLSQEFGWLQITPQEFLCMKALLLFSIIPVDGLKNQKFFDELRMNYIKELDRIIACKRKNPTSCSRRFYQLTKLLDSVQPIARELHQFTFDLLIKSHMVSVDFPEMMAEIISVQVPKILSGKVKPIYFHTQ

In assay [2] the target is human Fibroblast Growth Factor Receptor 1 (FGFR1), FGFR1 (gene 2260) (UniProt P11362). Nature of the assay: NVS_ENZ_hFGFR1: NovaScreen (NVS) Enzymatic Assay for human Fibroblast Growth Factor Receptor 1 (FGFR1) (AID 2283159). Put shortly: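 Cell-free recombinant kinase with fluorescent substrate, product separated by electrophoretic mobility shift; read 1 hour after dosing, loss of signal relative to DMSO. Initial screen in duplicate at 25 uM, actives followed in concentration series.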
Chain of human Fibroblast Growth Factor Receptor 1 (FGFR1), FGFR1 (gene 2260) (P11362 whole entry, looked up): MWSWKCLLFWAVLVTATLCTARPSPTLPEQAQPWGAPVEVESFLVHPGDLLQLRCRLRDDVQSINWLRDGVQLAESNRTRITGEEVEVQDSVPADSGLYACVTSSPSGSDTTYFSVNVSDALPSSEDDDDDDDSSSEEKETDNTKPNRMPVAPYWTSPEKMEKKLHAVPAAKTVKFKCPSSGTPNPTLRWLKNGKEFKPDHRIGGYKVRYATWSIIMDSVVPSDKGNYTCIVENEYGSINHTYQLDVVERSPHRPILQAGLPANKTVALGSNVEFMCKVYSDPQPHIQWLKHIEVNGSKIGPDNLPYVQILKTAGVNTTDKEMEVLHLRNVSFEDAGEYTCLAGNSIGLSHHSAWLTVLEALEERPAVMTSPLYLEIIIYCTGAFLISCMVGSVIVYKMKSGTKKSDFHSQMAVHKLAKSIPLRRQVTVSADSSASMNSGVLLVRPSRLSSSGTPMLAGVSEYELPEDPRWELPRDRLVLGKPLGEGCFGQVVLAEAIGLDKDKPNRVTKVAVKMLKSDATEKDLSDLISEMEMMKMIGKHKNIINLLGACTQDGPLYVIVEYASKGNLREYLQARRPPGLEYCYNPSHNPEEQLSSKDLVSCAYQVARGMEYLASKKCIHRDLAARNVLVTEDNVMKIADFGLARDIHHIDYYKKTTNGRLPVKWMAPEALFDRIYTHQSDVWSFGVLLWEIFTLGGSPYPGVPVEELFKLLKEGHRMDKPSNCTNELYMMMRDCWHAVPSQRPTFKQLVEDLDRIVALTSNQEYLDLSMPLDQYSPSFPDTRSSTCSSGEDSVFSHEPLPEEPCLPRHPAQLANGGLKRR

In assay [3] the target is human Protein Tyrosine Phosphatase Receptor Type C (PTPRC), PTPRC (gene 5788) (UniProt P08575). The assay is described as follows: NVS_ENZ_hPTPRC: NovaScreen (NVS) Enzymatic Assay for human Protein Tyrosine Phosphatase Receptor Type C (PTPRC) (AID 2283212). Put shortly:
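Yeast-extracted human PTPRC used in a cell-free colorimetric enzyme activity read-out, 1 h after dosing. Primary screen in duplicate at 25 uM; actives rerun in concentration-response up to 50 uM, DMSO as baseline.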

The target in assay [4] is human Tyrosine Protein Kinase Receptor Tie-2 (Tie2), TEK (gene 7010) (UniProt Q02763). The assay is described as follows: NVS_ENZ_hTie2: NovaScreen (NVS) Enzymatic Assay for human Tyrosine Protein Kinase Receptor Tie-2 (Tie2) (AID 2283225). Put shortly: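 Recombinant human Tie2 kinase activity was read cell-free by fluorescence with electrophoretic mobility shift, 1 hour after dosing. The screen used 25 uM in duplicate, then concentration-response up to 50 uM. Signal loss was scored against DMSO.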

The next assay concerns the target Caspase-1 (Homo sapiens) (UniProt P29466). Nature of the assay: NVS_ENZ_hCASP1: NovaScreen (NVS) Enzymatic Assay for human Caspase 1 (CASP1) (AID 2283132). Put shortly:
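Cell-free enzymatic assay with E. coli-expressed recombinant protein; fluorescence intensity read 1 hour after dosing. Single-concentration duplicate screen at 25 uM, then concentration-response up to 50 uM; activity fitted relative to DMSO, loss of signal meaning inhibition.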

Assay [5] concerns the target human Caspase 2 (CASP2), CASP2 (gene 835) (UniProt P42575). The assay is described as follows: NVS_ENZ_hCASP2: NovaScreen (NVS) Enzymatic Assay for human Caspase 2 (CASP2) (AID 2283135). An outline of the steps:
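E. coli-expressed enzyme in a cell-free protease assay, fluorescence read 1 h after dosing. Compounds at 25 uM in duplicate, with concentration-response up to 50 uM for hits; loss of signal against DMSO baseline.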

Assay [6] concerns rat Monoamine Oxidase, MAO-A, Central (MAOAC), gene 29253. The assay is described as follows: NVS_ENZ_rMAOAC: NovaScreen (NVS) Enzymatic Assay for rat Monoamine Oxidase, MAO-A, Central (MAOAC) (AID 2283243).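 Further: potency refers to inhibition seen as signal drop below DMSO baseline.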 Put shortly:
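Rat brain tissue extract used as enzyme source in a cell-free radiometric assay, read by scintillation counting 1.5 hours after dosing. Loss of signal relative to DMSO baseline scored; primary screen at 25 uM in duplicate, actives followed up in concentration series.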

Assay [7] has as its target human Phosphatase and Tensin Homolog (PTEN), PTEN (gene 5728) (UniProt P60484). The assay is described as follows: NVS_ENZ_hPTEN: NovaScreen (NVS) Enzymatic Assay for human Phosphatase and Tensin Homolog (PTEN) (AID 2283203). Put shortly:
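Cell-free recombinant human PTEN with fluorescent substrate; product separated by electrophoretic mobility shift and read by fluorescence 1 h after dosing. Primary screen in duplicate at 25 uM, actives followed in concentration series versus DMSO.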

Assay [8] concerns the target rat Acetylcholinesterase (AChE), Ache (gene 83817) (UniProt P37136). The assay is described as follows: NVS_ENZ_rAChE: NovaScreen (NVS) Enzymatic Assay for rat Acetylcholinesterase (AChE) (AID 2283233). An outline of the steps: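 Rat brain membrane acetylcholinesterase activity measured colorimetrically 0.33 h after compound addition, loss of signal relative to DMSO. Primary screen in duplicate at 25 uM; actives re-run as concentration-response with 50 uM top concentration.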

Assay [9] concerns the target rat Adenylate Cyclase, Forskolin Stimulated, Adcy5 (gene 64532) (UniProt Q04400). The assay is described as follows: NVS_ENZ_rACFSKBinding: NovaScreen (NVS) Enzymatic Assay for rat Adenylate Cyclase, Forskolin Stimulated (AID 2283232). An outline of the steps: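 Rat forebrain membrane preparation, cell-free, read 1 h after dosing by filter-based scintillation counting. Primary screen in duplicate at 25 uM; actives (e.g. ≥30% inhibition) rerun in concentration-response up to 50 uM; fit versus DMSO.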

The target in assay [10] is Voltage-dependent N-type calcium channel subunit alpha-1B (Rattus norvegicus) (UniProt Q02294). The assay is described as follows: NVS_IC_rCaChN: NovaScreen (NVS) Ion Channel Assay for rat Calcium Channel, Type N (CaChN) (AID 2283317).
The target of assay [11] is rat Oxytocin Receptor (OXT), Oxtr (gene 25342) (UniProt P70536). Nature of the assay: NVS_GPCR_rOXT: NovaScreen (NVS) G Protein-Coupled Receptor Assay for rat Oxytocin Receptor (OXT) (AID 2283330). An outline of the steps: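 Radioligand displacement on rat uterine membranes, 1 h incubation, filter-based scintillation counting. Chemicals were screened in duplicate at 25 uM, and those passing threshold were retested in concentration-response up to 50 uM. Loss of binding was fitted versus DMSO.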
Chain of rat Oxytocin Receptor (OXT), Oxtr (gene 25342) (P70536 whole entry, looked up): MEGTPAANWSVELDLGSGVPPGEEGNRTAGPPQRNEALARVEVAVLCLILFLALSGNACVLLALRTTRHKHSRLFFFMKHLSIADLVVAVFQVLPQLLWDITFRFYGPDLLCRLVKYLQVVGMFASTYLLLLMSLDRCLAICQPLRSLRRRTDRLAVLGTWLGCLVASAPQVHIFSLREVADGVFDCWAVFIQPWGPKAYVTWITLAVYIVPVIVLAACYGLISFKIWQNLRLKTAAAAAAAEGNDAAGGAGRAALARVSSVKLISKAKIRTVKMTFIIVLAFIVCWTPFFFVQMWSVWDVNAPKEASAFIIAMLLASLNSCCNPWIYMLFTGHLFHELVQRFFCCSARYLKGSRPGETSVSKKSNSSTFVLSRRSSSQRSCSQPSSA

Assay [12] addresses bovine Gamma-Aminobutyric Acid Type A Receptor BDZ, alpha 1 site (GABARa1), GABRA1 (gene 780973) (UniProt P08219). The assay is described as follows: NVS_LGIC_bGABARa1: NovaScreen (NVS) Ligand-Gated Ion Channel Assay for bovine Gamma-Aminobutyric Acid Type A Receptor BDZ, alpha 1 site (GABARa1) (AID 2283321). An outline of the steps: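 Radioligand competition binding on bovine cortical membranes, 0.75 h, filter-based scintillation counting. Primary single concentration 25 uM in duplicate; actives rerun in concentration-response to 50 uM max. Loss of signal fitted versus DMSO.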

Assay [13] is described as follows: ATG_M_32_XSP2: Attagene TRANS-FACTORIAL Multi-Species (XSP2) HepG2 Assay for M19 Transcription Factor (Internal Marker) (AID 2283826). Put shortly: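 Read-out: reporter mRNA quantified by RT-PCR, FAM labeling, HpaI digestion and capillary electrophoresis, 24 h after dosing transfected HepG2 cells. Medium carried 3 nM 6-alpha-fluorotestosterone plus 1.5 nM norgestrel; gain of signal fitted against DMSO.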

Assay [14] is described as follows: Tanguay_ZF_120hpf_MUSC: Oregon State University Tanguay Lab 120 Hour Post-fertilization zebrafish Assay for Muscle Malformation (AID 2284401; active means hit-call score of the fitted dose curve at least 0.9, where 1 is the maximum; inactive means score below 0.9). An outline of the steps: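 Dechorionated Tropical 5D wild-type zebrafish embryos exposed statically from 6 to 120 hpf at 28C, one per well, in 0.64% DMSO. Muscle malformation scored present/absent by brightfield microscopy at 120 hpf, fitted against DMSO.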

In assay [15] the target is Norway rat Vesicular Monoamine Transporter (VMAT2), neurotransmitter transporter, Slc18a2 (gene 25549) (UniProt Q01827). The assay is described as follows: NVS_TR_rVMAT2: NovaScreen (NVS) Transporter Assay for Norway rat Vesicular Monoamine Transporter (VMAT2), neurotransmitter transporter (AID 2283376).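 Further: actives lower the bound radioligand signal below the DMSO level.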 Put shortly: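 Rat forebrain tissue preparation used in a cell-free radioligand binding format; displacement read by filter-based scintillation counting 1 hour after dosing. Primary screen in duplicate at 25 uM, actives then run in concentration series; loss of signal versus DMSO baseline.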
Chain of Norway rat Vesicular Monoamine Transporter (VMAT2), neurotransmitter transporter, Slc18a2 (gene 25549) (Q01827 whole entry, looked up): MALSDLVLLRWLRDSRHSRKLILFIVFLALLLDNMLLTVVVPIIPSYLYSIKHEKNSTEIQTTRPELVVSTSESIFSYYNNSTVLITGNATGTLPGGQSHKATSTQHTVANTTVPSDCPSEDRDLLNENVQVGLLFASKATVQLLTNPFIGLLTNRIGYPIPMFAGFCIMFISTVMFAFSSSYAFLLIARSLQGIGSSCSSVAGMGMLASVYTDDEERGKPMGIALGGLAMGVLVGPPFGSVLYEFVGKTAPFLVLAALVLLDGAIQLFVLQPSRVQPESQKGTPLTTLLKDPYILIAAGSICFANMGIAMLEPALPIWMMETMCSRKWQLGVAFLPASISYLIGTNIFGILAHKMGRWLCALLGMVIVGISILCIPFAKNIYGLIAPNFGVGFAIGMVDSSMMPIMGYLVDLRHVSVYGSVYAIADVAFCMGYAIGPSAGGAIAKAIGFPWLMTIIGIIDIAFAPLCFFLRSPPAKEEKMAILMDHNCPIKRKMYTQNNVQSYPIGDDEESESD

Records with an inconclusive call do not appear. Activity calls are given as the source filed them. How the source made its calls, unless noted: active means hit-call score of the fitted dose curve at least 0.9, where 1 is the maximum; inconclusive means response in the unintended direction; inactive means score below 0.9.

Chain of human Caspase 2 (CASP2), CASP2 (gene 835) (P42575 whole entry, looked up): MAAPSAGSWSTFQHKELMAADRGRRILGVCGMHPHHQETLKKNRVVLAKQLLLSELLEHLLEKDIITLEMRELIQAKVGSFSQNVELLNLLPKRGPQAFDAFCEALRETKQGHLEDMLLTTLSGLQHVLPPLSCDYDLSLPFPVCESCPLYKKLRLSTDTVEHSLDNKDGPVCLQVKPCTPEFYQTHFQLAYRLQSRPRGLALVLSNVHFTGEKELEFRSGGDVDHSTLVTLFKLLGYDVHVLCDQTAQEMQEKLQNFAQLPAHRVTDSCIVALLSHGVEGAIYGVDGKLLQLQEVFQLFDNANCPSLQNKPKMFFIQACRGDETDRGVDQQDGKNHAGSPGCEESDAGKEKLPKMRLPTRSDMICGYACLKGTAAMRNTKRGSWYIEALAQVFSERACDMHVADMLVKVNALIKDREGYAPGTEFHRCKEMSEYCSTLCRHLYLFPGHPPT
Chain of human Protein Tyrosine Phosphatase Receptor Type C (PTPRC), PTPRC (gene 5788) (P08575 whole entry, looked up): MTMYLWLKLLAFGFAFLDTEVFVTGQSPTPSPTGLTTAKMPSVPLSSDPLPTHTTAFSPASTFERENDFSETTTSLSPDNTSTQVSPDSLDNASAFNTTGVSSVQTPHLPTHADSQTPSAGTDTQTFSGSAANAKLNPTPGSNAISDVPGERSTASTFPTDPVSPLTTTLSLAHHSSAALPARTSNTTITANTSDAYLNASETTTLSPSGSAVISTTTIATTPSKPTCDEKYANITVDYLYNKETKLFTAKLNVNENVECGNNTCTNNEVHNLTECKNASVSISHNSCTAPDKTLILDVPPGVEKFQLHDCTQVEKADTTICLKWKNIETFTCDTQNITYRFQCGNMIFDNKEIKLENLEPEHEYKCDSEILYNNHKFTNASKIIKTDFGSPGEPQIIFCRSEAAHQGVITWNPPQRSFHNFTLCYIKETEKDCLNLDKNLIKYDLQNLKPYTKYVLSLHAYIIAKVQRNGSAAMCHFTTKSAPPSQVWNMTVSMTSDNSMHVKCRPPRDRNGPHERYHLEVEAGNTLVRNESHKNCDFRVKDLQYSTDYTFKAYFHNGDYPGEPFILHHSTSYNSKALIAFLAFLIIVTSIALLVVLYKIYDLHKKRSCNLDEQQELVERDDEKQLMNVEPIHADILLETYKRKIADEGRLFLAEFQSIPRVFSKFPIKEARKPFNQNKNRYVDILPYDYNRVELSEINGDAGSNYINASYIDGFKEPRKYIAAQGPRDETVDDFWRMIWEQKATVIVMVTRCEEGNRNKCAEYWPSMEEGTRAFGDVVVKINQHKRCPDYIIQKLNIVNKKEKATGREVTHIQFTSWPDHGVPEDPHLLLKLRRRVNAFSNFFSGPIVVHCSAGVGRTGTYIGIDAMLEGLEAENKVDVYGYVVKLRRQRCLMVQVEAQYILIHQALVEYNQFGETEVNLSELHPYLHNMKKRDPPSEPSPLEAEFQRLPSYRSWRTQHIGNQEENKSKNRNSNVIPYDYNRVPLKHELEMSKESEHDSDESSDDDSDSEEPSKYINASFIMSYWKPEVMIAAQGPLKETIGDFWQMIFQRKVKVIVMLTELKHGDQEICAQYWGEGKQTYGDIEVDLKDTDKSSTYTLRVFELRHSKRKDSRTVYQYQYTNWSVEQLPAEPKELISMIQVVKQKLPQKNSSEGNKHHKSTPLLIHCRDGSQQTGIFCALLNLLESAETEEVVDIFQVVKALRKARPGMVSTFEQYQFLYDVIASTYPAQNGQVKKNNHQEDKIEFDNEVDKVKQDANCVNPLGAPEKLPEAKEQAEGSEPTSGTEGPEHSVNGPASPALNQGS
Chain of human Phosphatase and Tensin Homolog (PTEN), PTEN (gene 5728) (P60484 whole entry, looked up): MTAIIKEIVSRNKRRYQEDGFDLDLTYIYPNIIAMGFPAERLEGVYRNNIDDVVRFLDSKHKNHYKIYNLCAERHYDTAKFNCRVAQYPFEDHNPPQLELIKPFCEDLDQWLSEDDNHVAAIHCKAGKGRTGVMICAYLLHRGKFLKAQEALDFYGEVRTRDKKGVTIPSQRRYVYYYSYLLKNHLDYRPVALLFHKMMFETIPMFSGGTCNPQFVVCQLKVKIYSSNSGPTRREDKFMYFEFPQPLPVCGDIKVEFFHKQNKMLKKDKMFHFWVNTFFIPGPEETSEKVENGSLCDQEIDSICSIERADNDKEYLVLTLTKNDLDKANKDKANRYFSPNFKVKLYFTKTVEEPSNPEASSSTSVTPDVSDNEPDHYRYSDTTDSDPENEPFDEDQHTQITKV

Turning to `Nc1cccc2c(N)cccc12`, the outcome in assay [1], in assay [2] and in assay [4] was inactive. For the same compound, the AC50 in [3] is 5.35 µM (active).

Take `Oc1cc2ccccc2c2ccccc12`: the outcome in assay [1] was inactive. The AC50 was 12.1 µM (active) with Caspase-1 (Homo sapiens), 14.6 µM (active) in assay [5] and 1.2 µM (active) in [6].

Turning to `OCCCCl`, the call in assay [1] and in assay [7] was inactive.

As for `O=C(Nc1ccc(Cl)cc1)Nc1ccc(Cl)c(Cl)c1`, the outcome in assay [1] and in assay [8] was inactive.

For `COCCOC[C@H](CC1(C(=O)NC2CCC(C(=O)O)CC2)CCCC1)C(=O)Oc1ccc2c(c1)CCC2` (some centres undefined), the call in [1], in assay [2], in assay [9], in assay [10] and in assay [11] was inactive.

Regarding `COCC(C)OCC(C)OCC(C)O` (centres undefined), the outcome in assay [1], in assay [5], in assay [2] and in assay [10] was inactive.

For `CN(C[C@@H](CC[N+]12CCC(C3CCCCC3)(CC1)CC2)c1ccc(Cl)c(Cl)c1)C(=O)c1cc(C(F)(F)F)cc(C(F)(F)F)c1`, the compound was called inactive in assay [1], in assay [3] and in assay [12]. The results for the AC50 in assay [7] and in [11] were 16.2 µM (active) and 16.5 µM (active), respectively.

For `Cc1c2ccccc2c(C)c2c1ccc1ccccc12`, the call in assay [1], in assay [6] and in assay [13] was inactive.

With `OCCCC(F)(F)C(F)(F)C(F)(F)C(F)(F)C(F)(F)C(F)(F)C(F)(F)C(F)(F)F`, the call in assay [1] and in [14] was inactive.

As for `Clc1ccc2c(Cl)ccnc2c1`, the outcome in assay [1] was inactive. In addition, the AC50 in [6] was 20.8 µM (active).

For `CCCCC(CC)C(=O)OCCOCCOCCOC(=O)C(CC)CCCC` (centres undefined), the result in [1] and in [6] was inactive.

In the case of `Cc1cnccn1`, the compound was called inactive in assay [1] and in assay [15].

Turning to `O=C1CCC(=O)N1`, the compound was classed as inactive in assay [1] and in assay [15].
